About 79,000 compounds went through this panel and 15% of them were active in at least one assay; those are over-represented in the sample as a whole. A number with no mark means an inactive call. The source made the active and inactive calls. Cut-off read from the data, not from the text of the source: active = growth inhibition above about 70%; inactive = the rest.
Tests used:
[1] = NCI Yeast Anticancer Drug Screen. Data for the rad50 strain (AID 155);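 note: 0% = growth of vehicle-only cultures of the same strain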; details: S. cerevisiae rad50 strain growth inhibition, active compounds read high
Summary of the method: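 Compounds were tested on a yeast strain with an engineered DNA damage repair alteration; the reported value is growth inhibition normalised to vehicle treatment.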

[2] = NCI Yeast Anticancer Drug Screen. Data for the mec2-1 strain (AID 157); details: S. cerevisiae mec2-1 strain, active compounds read high
Summary of the method: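 Each compound was tested on mec2-1 yeast, a strain altered in DNA damage repair or cell cycle control. Growth inhibition is reported relative to vehicle.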

[3] = NCI Yeast Anticancer Drug Screen. Data for the sgs1 mgt1 strain (AID 161);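 note: 0% = growth of cultures given vehicle only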; details: S. cerevisiae sgs1 mgt1 strain, active compounds read high
Summary of the method: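 Read-out: growth inhibition vs vehicle controls. Cells: mutant yeast strain deficient in DNA damage repair.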

[4] = NCI Yeast Anticancer Drug Screen. Data for the cln2 rad14 strain (AID 165);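 note: 0% = growth equal to vehicle treated cultures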; details: S. cerevisiae cln2 rad14 strain, active compounds read high
Summary of the method: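 Test compounds were added to cln2 rad14 yeast cultures; inhibition of growth was then determined by comparison with vehicle treatment.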

[5] = NCI Yeast Anticancer Drug Screen. Data for the bub3 strain (AID 167); details: S. cerevisiae bub3 mutant strain, active compounds read high
Summary of the method: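 Growth of a checkpoint-deficient yeast mutant is measured after compound exposure. Values represent inhibition relative to vehicle.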

[6] = NCI Yeast Anticancer Drug Screen. Data for the mlh1 rad18 strain (AID 175); details: S. cerevisiae mlh1 rad18 strain growth inhibition, active compounds read high
Summary of the method: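 Inhibition values reflect reduced growth of mutant yeast versus vehicle-treated controls following compound exposure; the mutations affect DNA damage repair.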

[7] = at 5.0 µM (retest, dose inferred, filed as 0.5)
[8] = at 50.0 µM (retest, dose inferred, filed as 5.0)

Structure (SMILES)	growth inhibition [1, 7] [%]	growth inhibition [1, 8]	growth inhibition ([1]; at 50.0 µM)	growth inhibition [2, 7] [%]	growth inhibition [2, 8]	growth inhibition ([2]; at 50.0 µM)	growth inhibition [3, 7] [%]	growth inhibition [3, 8]	growth inhibition ([3]; at 50.0 µM)	growth inhibition [4, 7] [%]	growth inhibition [4, 8]	growth inhibition ([4]; at 50.0 µM)	growth inhibition [5, 7]	growth inhibition [5, 8]	growth inhibition ([5]; at 50.0 µM)	growth inhibition [6, 7] [%]	growth inhibition [6, 8]	growth inhibition ([6]; at 50.0 µM)
O=C(Nc1ccc(F)cc1)N1CCCCC1	41	43%	8.15%	36	29%	47%	40	42%	36.9%	29	31%	9.25%	41%	70% (active)	17.3%	43	39%	33.1%
CC[N](CC)[Ge]([CH2]C)[CH2]C.CC[N](CC)[Ge]([CH2]C)[CH2]C	34	98% (active)	57%	21	98% (active)	76.9% (active)	56	99% (active)	56.4%	48	98% (active)	37.1%	59%	99% (active)	75% (active)	27	97% (active)	77.7% (active)
CC12CCC(O)CC1=CCC1C2CCC2(C)/C(=C\C#N)CCC12 (configuration not stated)	-6	53%	69.2%	5	78% (active)	9.9%	11	90% (active)	52.3%	2	81% (active)	-1.95%	2%	87% (active)	31.3%	-8	97% (active)	73.9% (active)
CCC(=O)OC1=C(Br)C(=O)c2ccccc2C1=O	14	85% (active)	89.6% (active)	17	94% (active)	57.4%	25	68%	80.3% (active)	4	68%	1.15%	18%	96% (active)	18.9%	38	85% (active)	76.6% (active)
O=C(CC1C(=O)c2ccccc2C1=C1C(=O)c2ccccc2C1=O)c1ccccc1 (configuration not stated)	-8	71% (active)	81.8% (active)	22	92% (active)	89.8% (active)	9	84% (active)	89.3% (active)	19	69%	68%	11%	94% (active)	79.2% (active)	-3	95% (active)	74% (active)
Cc1ccc(-c2c(C#N)c(S)n(NS(=O)(=O)c3ccccc3)c(=O)c2C#N)cc1	28	89% (active)	60.1%	12	91% (active)	80% (active)	32	94% (active)	83.8% (active)	47	64%	29.4%	53%	94% (active)	71.2% (active)	16	66%	75.6% (active)
CC1=C(C)C(=O)C(C(C)(C)CC(=O)n2cc(F)c(=O)[nH]c2=O)=C(C)C1=O	24	87% (active)	93.5% (active)	22	98% (active)	97.5% (active)	56	95% (active)	97.2% (active)	11	46%	41.6%	0%	63%	1.05%	18	85% (active)	86.8% (active)
Cn1cc(NC(=O)Nc2cc(C(=O)Nc3cc(C(=O)Nc4cc(S(=O)(=O)O)c5cc(S(=O)(=O)O)cc(S(=O)(=O)O)c5c4)n(C)c3)n(C)c2)cc1C(=O)Nc1cc(C(=O)Nc2cc(S(=O)(=O)O)c3cc(S(=O)(=O)O)cc(S(=O)(=O)O)c3c2)n(C)c1	35	90% (active)	86% (active)	20	80% (active)	66.8%	21	77% (active)	64.2%	32	48%	60.5%	30%	92% (active)	77.5% (active)	26	83% (active)	87% (active)
COc1cc(OC)cc(C2SCC(=O)N2c2nncs2)c1 (configuration not stated)	2	2%	20.2%	-5	-3%	97% (active)	0	2%	55.5%	-2	2%	98.8% (active)	1%	13%	98.6% (active)	0	4%	96.8% (active)
c1ccc(-c2cc(Nc3ccc4c(c3)OCO4)c3cc(C4CCCCC4)ccc3n2)cc1	10	95% (active)	79% (active)	6	96% (active)	83.9% (active)	27	97% (active)	96.7% (active)	-8	93% (active)	60.4%	4%	96% (active)	41.2%	7	94% (active)	98.2% (active)
COc1ccc(/C=N/NS(=O)(=O)c2ccccc2)cc1	0	-2%	99.1% (active)	-2	4%	99.3% (active)	0	3%	99% (active)	-10	-7%	98% (active)	2%	11%	99.2% (active)	-2	7%	99% (active)
CN1C(=S)C(=N)OC1c1ccccc1F (configuration not stated)	7	91% (active)	84.3% (active)	16	97% (active)	75.3% (active)	7	98% (active)	85.6% (active)	-2	82% (active)	33.4%	10%	99% (active)	89.2% (active)	-13	96% (active)	84.8% (active)
O=[N+]([O-])c1cc2[nH]cnc2c([N+](=O)[O-])c1NCc1ccccc1	0	47%	68.5%	0	29%	34.3%	-1	45%	80.5% (active)	-2	34%	24.2%	-4%	25%	33.1%	-3	44%	72.5% (active)
Cc1ccc(C(Cl)(c2ccc(C)cc2)c2ccc(C)cc2)cc1	3	90% (active)	67.5%	39	93% (active)	93.1% (active)	-3	93% (active)	97.5% (active)	-2	90% (active)	94.5% (active)	87% (active)	92% (active)	97.2% (active)	11	91% (active)	92.2% (active)
CCCCCCCCCCNC(=O)C[n+]1cccc(C(=O)Nc2ccccc2)c1	4	99% (active)	99.7% (active)	10	100% (active)	99.8% (active)	-13	100% (active)	99.9% (active)	3	99% (active)	99.2% (active)	-1%	99% (active)	99.6% (active)	28	100% (active)	99.8% (active)
O=C1CSC(=Nc2ccc(F)cc2F)N1Cc1cccs1	44	92% (active)	80.2% (active)	36	98% (active)	78.2% (active)	39	98% (active)	90.5% (active)	25	63%	50.1%	41%	61%	86.2% (active)	47	98% (active)	84.6% (active)
O=C(OCc1ccccc1)N1N=NC2C1C1CC(OCc3ccccc3)(OCc3ccccc3)C2O1 (configuration not stated)	18	18%	40.1%	2	2%	-21.9%	18	18%	-10.7%	4	4%	13.2%	6%	6%	18%	18	18%	-22.2%
C=CCN1CCC(OC(=O)C(O)(/C=C\CC)C2CCCC2)CC1 (configuration not stated)	19	61%	68.8%	13	40%	48.9%	37	63%	70.2% (active)	17	75% (active)	62.8%	12%	83% (active)	61.6%	7	67%	59.5%
O=C(O)/C(=C\c1ccc(O)cc1)c1cccc2ccccc12	31	18%	45.3%	-2	36%	37.6%	-2	12%	5.5%	3	27%	76.2% (active)	-21%	22%	61.5%	-4	49%	48%
